# Results reported in the supplement of paper PMC6555819.
# How the values were obtained:
# Assay in all cases: PBM binding z-score (relative to random genomic background probes); higher = stronger binding; sequences stand for … in GC…GCGATTGACAGCGTAGAATGAAGG
# [1] = system: RARb homodimer (NR concentration 270 nM)
# Summary of the method: (§1)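 Custom Agilent 4×180K protein-binding microarrays carried double-stranded probes, each with a 34-nt variable region. These regions held direct-repeat seeds, single-nucleotide variants, half-site ablations and random human genomic background sequences. Ligand-free nuclear receptor dimers were incubated on the arrays for 1 h, antibodies against each partner (one per run) detected binding, and scanned fluorescence was regression-normalized. Binding z-scores take the random background probes as reference.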
# [2] = system: RARg:RXRa (NR concentration 270 nM, RXRa partner concentration 90 nM)
# Summary of the method: as §1
# [3] = system: RARg homodimer (NR concentration 270 nM)
# Summary of the method: as §1
# [4] = system: RXRa DBDmut IVT, anti-RXR (DBD mutation: RXRa K156A/R161A, NR concentration 90 nM)
# Summary of the method: as §1
# [5] = system: RXRa homodimer (NR concentration 180 nM)
# Summary of the method: as §1
# [6] = system: THRa:RXRa (NR concentration 90 nM, RXRa partner concentration 90 nM)
# Summary of the method: as §1
# [7] = system: THRa homodimer (NR concentration 90 nM)
# Summary of the method: as §1
# [8] = system: VDR homodimer (NR concentration 270 nM)
# Summary of the method: as §1
Sequence,PBM binding z-score [1],PBM binding z-score [2],PBM binding z-score [3],PBM binding z-score [4],PBM binding z-score [5],PBM binding z-score [6],PBM binding z-score [7],PBM binding z-score [8]
ATCGAACGGTCGTGAGGTGAGTATACAGAAAGGC,0.679,0.948,1.19,-0.665,0.53,1.48,0.666,-0.261
TTACCAAGGTGAAGCTCGTTGATCCCTCTGTAGA,0.199,0.159,-0.0803,-0.864,0.473,1.57,0.166,-0.835
CGTCAAAGTTCAACGAAGGTAACGTAAAGCACGC,4.08,5.47,6.39,4.2,4.5,4.52,0.29,3.33
ATATGTAGGTTACATCCGGGTCATTGAGGCTATG,3,3.72,2.07,1.25,3.12,3.92,2.69,2.7
AGTCAAAGTTCAGGACGAGGTAACGCAAAGCACG,3.22,4.76,4.54,2.81,3.06,3.75,1.73,1.73
CAGCCTAGGTCAGGCCCAGTATAGGAGGAACGTT,2.11,2.54,3.21,-0.298,1.14,1.66,0.183,-0.788
AGAATGAGGTTACCAAAGATCAGGCAAACGCTTG,0.854,1.97,1.63,1.16,2.65,2.84,0.538,-0.192
TTACCAAGGTGACAGGTCGTTGATGCACGCCTTG,1.52,1.37,1.17,0.0135,1.61,2.19,1.19,0.797
CAGCCTAGGTCAGGGCCAGTAGAGGAGGAACGTT,2.31,2.91,3.9,-0.543,1.35,1.88,0.411,0.169
GTAGACAGGTGAAACGCAGGTAACTCAGGGTGGC,0.348,0.896,0.286,-0.661,0.743,1.43,-0.349,-0.271
ATACCAAGGTGATCGTGAGGTCGTTGACACTAAC,1.85,2.27,0.855,0.311,1.56,3.63,2.59,2.93
ATATGTAGGTTAACGGGTCATTCAGTTTGCGCAT,2.84,3.21,2.62,1.46,3.46,2.27,0.71,2.56
ACAGACAGGTGAGTGAAGGTAACCCAGCTGGACG,0.564,0.107,0.469,-0.852,0.562,1.63,0.00911,-0.164
CGATCTAGGTCAGAACAGGACAGTGAAGGATGAT,1.97,2.2,2.89,0.851,0.982,3.36,0.505,-0.107
ACTATTAGTTTACTTAGGGCAACCGATACGACGC,0.74,0.56,1.01,1.17,0.51,1.66,0.312,0.435
ATATGTAGGTTAAGGGTCAATCAGGTTGGTTCGC,3.94,4.94,3.82,1.7,5.96,3.45,1.54,3.33
ACTAGTTGGTCAGCTGAGGTCACTCACAATTCGG,4.24,3.48,3.38,1.11,3.13,4.98,4.9,2.68
AGTCCAAGTTCAGGACGAGGTAACGTAAAGCACG,1.71,2.68,2.35,3.51,1.3,3.44,1.65,2.91
GGAACGAGGGTATTCGAGTTGATAGCATGGCGAT,-0.529,-0.0783,0.118,0.869,0.0441,1.82,-1.03,0.63
CCTCAAAGTTCAAGGTAACGTAACAGAAAGCAGC,4.13,5.48,6.39,4.29,4.44,3.32,1.79,3.65
CGTCCAAGGTCAATGCTAGGTCAGTGATAGCATT,5.15,7.48,6.91,3.87,5.32,4.38,3.02,3.54
AGAATGAGGTTAAGATCACGGAAACAGAATACAT,0.84,2.33,1.81,0.924,2.92,2.47,0.742,0.686
CAAACTAGGTCACAAAGGTCAAAGTCCGTGCGTA,5.75,7.55,8.33,3.46,8.41,4.52,2.58,6.7
CCTAGCAGGCCAATCTGGGTCTCTCAAGGCTTGA,-0.52,-0.494,-0.505,-0.243,-0.68,0.975,-0.574,-0.65
ACTATTAGTTGACTTAGGGCACCCGATACGACGC,0.58,0.574,0.897,0.79,0.316,0.993,0.664,0.399
CCTACTGGGCCATTCAGAGGTCAGTGATCATATG,3.78,4,2.75,0.291,2.29,2.18,0.651,1.13
TGTCAAGGTTCAAAGGTAACGTAAGTATCCACAC,1.99,4.38,3.11,4.37,6.08,3.12,-0.0609,4.49
ATATTTAGGTTATCGGGTCATTCAGTTTGCGCAT,3.44,3.54,2.82,1.92,3.57,3.62,3.93,4.95
GGAGCGAGGGCAAAGTTGATAGCATCTGTCGACG,0.881,1.71,1.34,2.06,1.7,0.838,-0.34,0.99
